From the supplement of paper PMC8269313

Test system: 4T1
Experiment: % inhibition of 4T1 cell number vs DMSO control; higher = stronger growth inhibition
Conditions: 1 µM, 3 days
In short: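 In 96-well imaging plates whose edge wells went unused, 3000 4T1-H2B-GFP mouse breast cancer cells per well were seeded in 2% FBS medium onto plastic, denuded lung matrix, mCAF1 fibroblast-derived matrix, Matrigel (15 μg/mL) or 0.2% gelatin. Sixteen hours on, kinase inhibitors went in at 1 μM final for 3 days before formalin fixation, DAPI staining and imaging on an INCell Analyzer 2200. Counting of GFP-positive nuclei gave cell numbers, from which percent inhibition relative to control was derived.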

[1] = substrate: lung fibroblast-derived matrix
[2] = substrate: mCAF1 fibroblast-derived matrix

Compound: COc1ccc(Cl)cc1NC(=O)Nc1cc(C)nc2ccccc12 [IGF-1R Inhibitor II]
- % inhibition of 4T1 cell number (substrate: Matrigel): -4.34%
- % inhibition of 4T1 cell number (substrate: gelatin): -99%
- % inhibition of 4T1 cell number [1]: -3.14%
- % inhibition of 4T1 cell number [2]: -1.23%
- % inhibition of 4T1 cell number (substrate: plastic): -44.3%

Compound: O=C1C(Cl)=C(N2C(=O)CCC2=O)C(=O)c2ccccc21 [MEK Inhibitor II]
- % inhibition of 4T1 cell number (substrate: Matrigel): -30.5%
- % inhibition of 4T1 cell number (substrate: gelatin): -13.5%
- % inhibition of 4T1 cell number [1]: -5.8%
- % inhibition of 4T1 cell number [2]: 50.2%
- % inhibition of 4T1 cell number (substrate: plastic): -66.5%

Compound: NC(=O)c1ccc2nc(-c3ccc(Oc4ccc(Cl)cc4)cc3)[nH]c2c1 [Chk2 Inhibitor II]
- % inhibition of 4T1 cell number (substrate: Matrigel): -26.7%
- % inhibition of 4T1 cell number (substrate: gelatin): -10.9%
- % inhibition of 4T1 cell number [1]: 22.1%
- % inhibition of 4T1 cell number [2]: 21.5%
- % inhibition of 4T1 cell number (substrate: plastic): -72.4%

Compound: CN1C(=O)C(c2c[nH]c3ccccc23)=C(c2c[nH]c3ccccc23)C1=O [Bisindolylmaleimide V]
- % inhibition of 4T1 cell number (substrate: Matrigel): 82.1%
- % inhibition of 4T1 cell number (substrate: gelatin): 67%
- % inhibition of 4T1 cell number [1]: -9.51%
- % inhibition of 4T1 cell number [2]: -40.4%
- % inhibition of 4T1 cell number (substrate: plastic): 50.7%

Compound: O=C(Nc1cc(C(F)(F)F)cc(C(F)(F)F)c1)c1cc(Cl)ccc1O [IKK-2 Inhibitor V]
- % inhibition of 4T1 cell number (substrate: Matrigel): 91.1%
- % inhibition of 4T1 cell number (substrate: gelatin): 90.6%
- % inhibition of 4T1 cell number [1]: 80.7%
- % inhibition of 4T1 cell number [2]: 82.9%
- % inhibition of 4T1 cell number (substrate: plastic): 94.5%

Compound: O=C1NC(=O)/C(=C/c2ccc3c(c2)OC(F)(F)O3)S1 [PI 3-Kg Inhibitor II]
- % inhibition of 4T1 cell number (substrate: Matrigel): 27.2%
- % inhibition of 4T1 cell number (substrate: gelatin): 11.1%
- % inhibition of 4T1 cell number [1]: 39.7%
- % inhibition of 4T1 cell number [2]: 5.87%
- % inhibition of 4T1 cell number (substrate: plastic): 37.8%

Compound: O=Nc1c(-c2c(O)[nH]c3cc(Br)ccc23)[nH]c2ccccc12 [GSK-3 Inhibitor IX]
- % inhibition of 4T1 cell number (substrate: Matrigel): -37.5%
- % inhibition of 4T1 cell number (substrate: gelatin): -7.89%
- % inhibition of 4T1 cell number [1]: -2.79%
- % inhibition of 4T1 cell number [2]: 55.1%
- % inhibition of 4T1 cell number (substrate: plastic): 42.2%

Compound: CC[C@H](CO)Nc1nc(NCc2ccccc2O)c2ncn(C(C)C)c2n1 [Olomoucine II]
- % inhibition of 4T1 cell number (substrate: Matrigel): 13.3%
- % inhibition of 4T1 cell number (substrate: gelatin): 23.4%
- % inhibition of 4T1 cell number [1]: 19.8%
- % inhibition of 4T1 cell number [2]: 13.3%
- % inhibition of 4T1 cell number (substrate: plastic): 23.7%

Compound: COc1ccc(-c2cnc3c(-c4ccsc4)cnn3c2)cc1 [VEGF Receptor 2 Kinase Inhibitor IV]
- % inhibition of 4T1 cell number (substrate: Matrigel): 8.54%
- % inhibition of 4T1 cell number (substrate: gelatin): 30.6%
- % inhibition of 4T1 cell number [1]: -18.1%
- % inhibition of 4T1 cell number [2]: 5.85%
- % inhibition of 4T1 cell number (substrate: plastic): -14.5%

Compound: COc1ccc2c(c1)c(C1=C(c3c[nH]c4ccccc34)C(=O)NC1=O)cn2CCCN(C)C
- % inhibition of 4T1 cell number (substrate: Matrigel): -19.1%
- % inhibition of 4T1 cell number (substrate: gelatin): -76.7%
- % inhibition of 4T1 cell number [1]: -27.2%
- % inhibition of 4T1 cell number [2]: 11.8%
- % inhibition of 4T1 cell number (substrate: plastic): -63.4%

Compound: c1ccc(-c2cnc(Nc3ccc(OCCN4CCCC4)cc3)s2)cc1 [Flt-3 Inhibitor III]
- % inhibition of 4T1 cell number (substrate: Matrigel): 95.2%
- % inhibition of 4T1 cell number (substrate: gelatin): 88.5%
- % inhibition of 4T1 cell number [1]: 5.06%
- % inhibition of 4T1 cell number [2]: 65.3%
- % inhibition of 4T1 cell number (substrate: plastic): 72.6%

Compound: CC[C@H](CO)Nc1nc(NCc2ccc(-c3ccccn3)cc2)c2ncn(C(C)C)c2n1 [CR8, (R)-Isomer]
- % inhibition of 4T1 cell number (substrate: Matrigel): 99.5%
- % inhibition of 4T1 cell number (substrate: gelatin): 98.7%
- % inhibition of 4T1 cell number [1]: -11.2%
- % inhibition of 4T1 cell number [2]: 96%
- % inhibition of 4T1 cell number (substrate: plastic): 96.7%

Compound: O=C1NCCc2[nH]c(-c3ccnc(-c4cnc5ccccc5c4)c3)cc21 [MK-2 Inhibitor III]
- % inhibition of 4T1 cell number (substrate: Matrigel): -42.1%
- % inhibition of 4T1 cell number (substrate: gelatin): -5.86%
- % inhibition of 4T1 cell number [1]: -4.6%
- % inhibition of 4T1 cell number [2]: 4.98%
- % inhibition of 4T1 cell number (substrate: plastic): -48.3%

Compound: CCOC(=O)c1c(C)[nH]c(/C=C2\C(=O)Nc3ccccc32)c1C [VEGF Receptor 2 Kinase Inhibitor I]
- % inhibition of 4T1 cell number (substrate: Matrigel): 21.5%
- % inhibition of 4T1 cell number (substrate: gelatin): -34.8%
- % inhibition of 4T1 cell number [1]: -12.5%
- % inhibition of 4T1 cell number [2]: -29.2%
- % inhibition of 4T1 cell number (substrate: plastic): 16.8%

Compound: N#C/C(=C(/N)Sc1ccccc1N)c1cccc(C(O)c2ccncc2)c1 (stereo not given) [MEK Inhibitor I]
- % inhibition of 4T1 cell number (substrate: Matrigel): -42.3%
- % inhibition of 4T1 cell number (substrate: gelatin): 30.7%
- % inhibition of 4T1 cell number [1]: 50.2%
- % inhibition of 4T1 cell number [2]: 40.9%
- % inhibition of 4T1 cell number (substrate: plastic): -71.7%

Compound: CC(C)n1cnc2c(NCc3ccccc3)nc(NCCCO)nc21 [Bohemine]
- % inhibition of 4T1 cell number (substrate: Matrigel): 16.5%
- % inhibition of 4T1 cell number (substrate: gelatin): 13%
- % inhibition of 4T1 cell number [1]: 0.282%
- % inhibition of 4T1 cell number [2]: -0.566%
- % inhibition of 4T1 cell number (substrate: plastic): -30.7%

Compound: O=C(c1ccccc1)c1ccc(N2CCOCC2)cc1O [DNA-PK Inhibitor V]
- % inhibition of 4T1 cell number (substrate: Matrigel): 58%
- % inhibition of 4T1 cell number (substrate: gelatin): 77.4%
- % inhibition of 4T1 cell number [1]: -6.09%
- % inhibition of 4T1 cell number [2]: 54.5%
- % inhibition of 4T1 cell number (substrate: plastic): 92.7%

Compound: COc1cc2ncnc(Nc3ccc(NC(=O)c4ccccc4)cc3)c2cc1OC [Aurora Kinase Inhibitor II]
- % inhibition of 4T1 cell number (substrate: Matrigel): 50.4%
- % inhibition of 4T1 cell number (substrate: gelatin): 37.2%
- % inhibition of 4T1 cell number [1]: -20.1%
- % inhibition of 4T1 cell number [2]: -30.6%
- % inhibition of 4T1 cell number (substrate: plastic): 35.8%

Compound: Nc1ncnc2c1c(I)cn2[C@@H]1O[C@H](CO)[C@@H](O)[C@H]1O [5-Iodotubercidin]
- % inhibition of 4T1 cell number (substrate: Matrigel): 15.7%
- % inhibition of 4T1 cell number (substrate: gelatin): 59.3%
- % inhibition of 4T1 cell number [1]: 7.74%
- % inhibition of 4T1 cell number [2]: 34.1%
- % inhibition of 4T1 cell number (substrate: plastic): 24.1%

Compound: Cc1cc(Nc2nc(-c3ccccc3)nc3ccccc23)n[nH]1 [GSK-3 Inhibitor XIII]
- % inhibition of 4T1 cell number (substrate: Matrigel): -21.7%
- % inhibition of 4T1 cell number (substrate: gelatin): -25.8%
- % inhibition of 4T1 cell number [1]: -19%
- % inhibition of 4T1 cell number [2]: 62.3%
- % inhibition of 4T1 cell number (substrate: plastic): -14.5%

Compound: O=C1NC(=O)c2c1c1c3ccccc3[nH]c1n1cncc21 [Isogranulatimide]
- % inhibition of 4T1 cell number (substrate: Matrigel): -41.6%
- % inhibition of 4T1 cell number (substrate: gelatin): -25.6%
- % inhibition of 4T1 cell number [1]: -7.38%
- % inhibition of 4T1 cell number [2]: 9.11%
- % inhibition of 4T1 cell number (substrate: plastic): -78.2%

Compound: O=C(Nc1ccc(-c2cn[nH]c2)cc1)C1COc2ccccc2O1 (stereo not given) [Rho Kinase Inhibitor V]
- % inhibition of 4T1 cell number (substrate: Matrigel): -9.35%
- % inhibition of 4T1 cell number (substrate: gelatin): 14.6%
- % inhibition of 4T1 cell number [1]: -8.88%
- % inhibition of 4T1 cell number [2]: 7.12%
- % inhibition of 4T1 cell number (substrate: plastic): -3.09%

Compound: COc1cc2ncn(-c3cc(OCc4ccccc4S(C)(=O)=O)c(C#N)s3)c2cc1OC [IKK-3 Inhibitor IX]
- % inhibition of 4T1 cell number (substrate: Matrigel): -14.6%
- % inhibition of 4T1 cell number (substrate: gelatin): -1.27%
- % inhibition of 4T1 cell number [1]: 1.67%
- % inhibition of 4T1 cell number [2]: 6.5%
- % inhibition of 4T1 cell number (substrate: plastic): -26.7%

Compound: O=C(Nc1ccc(Cl)cc1)c1ccccc1NCc1ccncc1 [VEGF Receptor Tyrosine Kinase Inhibitor II]
- % inhibition of 4T1 cell number (substrate: Matrigel): 28.8%
- % inhibition of 4T1 cell number (substrate: gelatin): -12.3%
- % inhibition of 4T1 cell number [1]: 79.7%
- % inhibition of 4T1 cell number [2]: 0.43%
- % inhibition of 4T1 cell number (substrate: plastic): 17.2%

Compound: CCC(CO)Nc1nc(NCc2ccccc2)c2ncn(C(C)C)c2n1 [Roscovitine, (S)-Isomer]
- % inhibition of 4T1 cell number (substrate: Matrigel): -4.8%
- % inhibition of 4T1 cell number (substrate: gelatin): 59.2%
- % inhibition of 4T1 cell number [1]: 1.55%
- % inhibition of 4T1 cell number [2]: 29.4%
- % inhibition of 4T1 cell number (substrate: plastic): -6.54%

Compound: O=c1cc(N2CCOCC2)oc2c(-c3ccccc3)cccc12
- % inhibition of 4T1 cell number (substrate: Matrigel): -14.7%
- % inhibition of 4T1 cell number (substrate: gelatin): -77.3%
- % inhibition of 4T1 cell number [1]: 28.2%
- % inhibition of 4T1 cell number [2]: 17.4%
- % inhibition of 4T1 cell number (substrate: plastic): -56.8%

Compound: O=C1c2ccccc2-c2n[nH]c3cccc1c23 [JNK Inhibitor II]
- % inhibition of 4T1 cell number (substrate: Matrigel): -51.1%
- % inhibition of 4T1 cell number (substrate: gelatin): -11.8%
- % inhibition of 4T1 cell number [1]: -2.64%
- % inhibition of 4T1 cell number [2]: 27.7%
- % inhibition of 4T1 cell number (substrate: plastic): -62.6%
